Experimental data taken from PubChem BioAssay (NCATS).
“And” between values parts separate entries of the source, which are not always exact repeats. Identical values can stand only once. Records with an inconclusive call do not appear. The source made the active and inactive calls. Calls come from the whole dose curve; as a rule, active = well fitted inhibition curve with a large enough effect; inconclusive = small, poorly fitted or top-dose-only effect; inactive = flat fitted curve, though single readings scatter.

Assay: Primary qHTS for inhibitors of nuclear receptor binding SET domain protein 2 (NSD2) in an isogenic RCH-ACV NSD2 p.E1099K mutant (9B) (AID 1645876); note: nearly all actives have a fitted effect of over 70% in size
Conditions: RCH-ACV (leukaemia line) NSD2 E1099K (9B) viability, CellTiter-Glo, 72 h; series mostly up to 44.9 µM; activity change, negative = viability loss: at the top concentration
% is set by controls: 0 for no effect and ±100 for the full control effect; potency is the fitted concentration of half-maximal effect.

Row | SMILES | activity change, negative = viability loss | Potency
1 | O=C(c1ccccc1)c1c(O)cc(O)cc1O[C@@H]1O[C@H](CO)[C@@H](O)[C@H](O)[C@H]1O | -11.9% (inactive) | 
2 | CC(C)S(=O)(=O)Nc1ccc(F)c(C(=O)c2c[nH]c3ncc(-c4cccnc4)cc23)c1F |  | 4.09 µM (active)
3 | C=C1C(=O)OC2/C=C(\C)CC3C=C(CC/C=C(\C)CCC12)C(=O)O3 (stereo not drawn) |  | 12.7 µM (active)
4 | CC(=O)O[C@@H]1CC[C@@]2(C)C(CC[C@]3(C)C2[C@H](O)C=C2[C@H]4[C@@H](C)[C@H](C)CC[C@]4(C)CC[C@]23C)[C@@]1(C)C(=O)O (stereo partly drawn) | -18.1% [at 17.3 µM] (inactive) | 
5 | CC(=O)OC[C@]12[C@H](OC(C)=O)C(=O)[C@@H]3[C@@H](O)[C@@]14O[C@@]3(C)COC(=O)c1cccnc1[C@@H](C)[C@H](C)C(=O)O[C@@H]([C@H](O)[C@@H]2OC(C)=O)[C@]4(C)O |  | 5.41 µM (active)
6 | C=C1C(=O)O[C@@H]2[C@H]1CC(=O)[C@H](C)[C@@](O)(C(=O)/C=C/C)[C@H]2OC(=O)C(C)CC (stereo partly drawn) |  | 1.27 µM (active)
7 | Cc1ccc(NC(=O)c2ccc(CN3CCNCC3)cc2)cc1Nc1nccc(-c2cccnc2)n1 |  | 16.3 µM (active) and 14.8 µM (active)
8 | Cc1cc(-c2nc3cc(F)ccc3s2)ccc1NC(=O)[C@@H](N)CCCCN |  | 5.25 µM (active)
9 | O=c1[nH]cnc2c([C@@H]3N[C@H](CO)[C@@H](O)[C@H]3O)c[nH]c12 | -10.7% (inactive) | 
10 | O=C(CN1C2=NCCN2c2ccccc21)c1ccc(-c2ccccc2)cc1 |  | 11.5 µM (active)
11 | C/C(=C/CO)CCC1C(C)CCC2C(C)(C)CCCC12C (stereo not drawn) | -6.61% (inactive) | 
12 | O=C(NCCCNC(=O)c1ccc[nH]c1=O)c1cc(-c2ccccc2)on1 |  | 8.33 µM (active)
13 | CC(C)C[C@H](C(=O)O)c1cc(-c2ccc(C(F)(F)F)cc2)cc(-c2ccc(C(F)(F)F)cc2)c1 |  | 9.16 µM (active)
14 | CC(=O)O[C@H]1CC2C(COC(=O)CC(C)C)=CO[C@@H](OC(=O)CC(C)C)C2[C@]12CO2 (stereo partly drawn) |  | 7.96 µM (active)
15 | C=C1C(=O)O[C@@H]2C3C(=C(C)[C@@H](O)[C@@H](OC(=O)/C(=C/C)COC(C)=O)[C@@H]12)C(=O)[C@H]1O[C@@]31C (stereo partly drawn) |  | 2.82 µM (active)
16 | Cc1c(C2=CCN(C(=O)N(C)C(C)C)CC2)nnn1-c1cccnc1F | -27.8% (inactive) | 
17 | C=C[C@@]1(C)C=C2C(=O)C(O)=C3[C@](C)(C(=O)O)CC[C@@H]4C[C@]34[C@]2(O)C(=O)C1 |  | 10.1 µM (active)
18 | C=C1C(=O)O[C@@H]2/C=C(/C)[C@@H](OC(C)=O)C/C=C(\C)C[C@@H](OC(=O)/C(=C/CO)CO)[C@@H]12 |  | 7.09 µM (active)
19 | C=C1C(=O)O[C@@H]2/C=C(\C)CC/C=C(\C)CC[C@@H]12 |  | 14.5 µM (active)

Row | SMILES | activity change, negative = viability loss | Potency
20 | O=C(/C=C/c1ccccc1O)O[C@@H]1O[C@H](CO)[C@@H](O)[C@H](O)[C@H]1O | 3.53% (inactive) | 
21 | CC[C@@H](C)Nc1cc(C(=O)NC2CC3CCC(C2)N3c2ccc(C(=O)C3CC3)cn2)c(C)cc1C(N)=O (stereo partly drawn) |  | 0.118 µM (active)
22 | c1ccc(-c2ccc(CNc3nc(-c4ccccn4)nnc3-c3ccccc3)cc2)cc1 |  | 2.95 µM (active)
23 | CCCOc1ccc(CCc2nc3cc(-c4c(C)noc4C)ccc3n2CCN2CCOCC2)cc1 |  | 8.33 µM (active)
24 | Cn1cc(-c2cnn3c(N)c(Br)c(C4CCCNC4)nc23)cn1 (stereo not drawn) |  | 1.18 µM (active)
25 | C=C(C(=O)O[C@H]1C/C(C)=C/CC/C(CO)=C/[C@H]2OC(=O)C(=C)[C@H]12)C(O)CO (stereo partly drawn) |  | 7.13 µM (active)
26 | CC(=O)OC1[C@H]2[C@@H](C[C@@H](C)[C@@H]3C=CC(=O)[C@@]13C)OC(=O)[C@@H]2C (stereo partly drawn) |  | 10.3 µM (active)
27 | C=C1C(=O)O[C@@H]2[C@H]1CC[C@H](C)C(CCC(=O)O)C2(C)O (stereo partly drawn) |  | 18.3 µM (active)
28 | CC(C)C[C@@H]1NC(=O)[C@@H](Cc2ccccc2)NC(=O)C(CCCCCC(=O)C2CO2)NC(=O)[C@@H]2CCCCN2C1=O (stereo partly drawn) |  | 0.0709 µM (active)
29 | C=CC(C)(O)CC/C=C(\C)C(=O)OC1C(O)C(CO)OC(OC(=O)C23CCC(C)(C)CC2C2=CCC4C5(C)CCC(OC6OC(COC7OCC(OC(C)=O)C(O)C7OC7OC(COC(C)=O)C(O)C(O)C7OC(C)=O)C(O)C(O)C6OC6OCC(O)C(O)C6O)C(C)(C)C5CCC4(C)C2(C)C(O)C3O)C1OC1OCC(OC2OCC(O)C(OC3OCC(O)C(O)C3O)C2O)C(O)C1O (stereo not drawn) |  | 0.792 µM (active)
30 | CC1(C)CCCC2(C)C1C(OC(=O)/C=C/C=C/C=O)C=C1COC(=O)C12O (stereo not drawn) |  | 7.09 µM (active)
31 | C=C1CO[C@@]2(O[C@H]3CC4C5CC=C6C[C@@H](O)C[C@@H](O[C@@H]7OC[C@H](O)[C@H](O[C@@H]8OC[C@@H](O)[C@H](O)[C@H]8O)[C@H]7O[C@@H]7O[C@@H](C)[C@H](OC(C)=O)[C@@H](OC(C)=O)[C@H]7OC(C)=O)[C@]6(C)C5CC[C@]4(C)[C@@H]3[C@@H]2C)[C@@H](O)[C@H]1OC1OC(C)C(O)C(O)C1O (stereo partly drawn) |  | 2.18 µM (active)
32 | Cn1ncc(Cl)c1-c1cc(C(=O)N[C@H](CN)Cc2ccc(F)c(F)c2)oc1Cl |  | 0.649 µM (active)
33 | O=C(Nc1cccnn1)N1CCN(c2nccc(-c3ccc(F)c(F)c3)n2)CC1 | -4.96% [at 91.9 µM] (inactive) | 
34 | CC(=O)O[C@@]12CO[C@@H]1C[C@H](O)[C@@]1(C)C(=O)[C@H](O)C3=C(C)[C@@H](OC(=O)[C@H](O)[C@@H](NC(=O)OC(C)(C)C)c4ccccc4)C[C@@](O)([C@@H](OC(=O)c4ccccc4)C12)C3(C)C (stereo partly drawn) |  | 0.004 µM (active)
35 | Cc1cc2c(F)c(Oc3ncnn4cc(OCC(C)OC(=O)C(C)N)c(C)c34)ccc2[nH]1 (stereo not drawn) |  | 9.34 µM (active)
36 | COc1cc(C(C)=O)c(OC)c2c1OC(C)(C)C=C2 | -5.95% (inactive) | 
37 | Cc1[nH]c2ccccc2c1CCNCc1ccc(/C=C/C(=O)NO)cc1 |  | 18.3 nM (active) and 52.5 nM (active)
38 | C=C1CC[C@@H](O)[C@]2(C)C[C@H]3OC(=O)C(=C)[C@H]3CC12 (stereo partly drawn) |  | 16.3 µM (active)
